TGFb SMAD3 inh: inhibitors of TGF-b signaling; AID 588855; 410,000 tested, 1.2% active; Potency, µM (highest dose often 46.1 µM), for the others: at the highest dose activity, negative = inhibition, actives largely listed as inhibitors; HepG2 CAGA-GFP TGF-b/SMAD3 reporter, GFP fluorescence, 18 h; TGF-beta stimulated, 500 pg/mL final; note: potency is the fitted concentration of half-maximal effect; % is set by controls: 0 for no effect and ±100 for the full control effect; nearly all actives have a fitted effect of over 65% in size
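Inhibition of TGF-beta-driven CAGA-GFP reporter expression in HEPG2 cells is measured by cellular GFP fluorescence after 18 h stimulation with 500 pg/mL recombinant TGF-beta in 1% FBS medium at 37 degrees C.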
TDP1 cell noCPT: qHTS for Inhibitors of human tyrosyl-DNA phosphodiesterase 1 (TDP1): qHTS in cells in absence of CPT | AID 686978, 2013 | 420,000 tested, 15% active | Potency, µM (doses to about 46.2 µM), inactives show top-dose activity change, negative = growth inhibition, actives largely listed as inhibitors | DT40 Tdp1-/- hTDP1 cells, no CPT, ATP luminescence, 48 h; note: potency is the fitted concentration of half-maximal effect; % is set by controls: 0 for no effect and ±100 for the full control effect; nearly all actives have a fitted effect of over 55% in size
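DT40 Tdp1-/-;hTDP1 cells, no CPT (DMSO vehicle only), 400 cells/well; compounds pin-transferred; ≥48 hr, 37 °C; CellTiter-Glo 30 min RT dark, luminescence read.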
TDP1 cell CPT: growth inhibition of DT40 Tdp1-/-;hTDP1 cells with camptothecin (screen for TDP1 inhibitors); chicken DT40 Tdp1-/-;hTDP1 cells + 20 nM CPT, ATP luminescence, 48 h; Potency, µM (doses to about 46.2 µM), without a hit: at the top dose activity change, negative = growth inhibition, hits mostly inhibitors; 420,000 tested, 12% active; AID 686979; note: potency is the fitted concentration of half-maximal effect; % is set by controls: 0 for no effect and ±100 for the full control effect; nearly all actives have a fitted effect of over 55% in size
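Chicken DT40 Tdp1-/- cells stably complemented with human TDP1 were seeded at 400 cells/well in medium containing 20 nM camptothecin, exposed to pin-transferred compounds, and grown at 37 °C for at least 48 hr. Viability was read as ATP luminescence.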
HepG2 viability: counter-screen for TGF-b inhibitors: cytotoxicity in HepG2 cells; HepG2 CAGA-GFP viability, ATP luminescence, 18 h; Potency, µM (series often up to 46.1 µM), for the others: top-dose activity change, negative = cytotoxicity, most hits filed as cytotoxic; 410,000 tested, 0.76% active; note: potency is the fitted concentration of half-maximal effect
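HepG2 CAGA-GFP cells (1000/well, DMEM with 1% FBS) received compound, then TGF-beta at 500 pg/mL final, and were incubated 18 hours at 37 degrees C. Viability was read by CellTiter-Glo luminescence. Media-only wells were set as complete cell-killing and DMSO as no toxicity.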
IL-1B inflam inh: inflammasome signaling inhibition, IL-1 beta readout. THP-1 LPS/ATP IL-1B secretion, AlphaLISA, 16 h; hits give low values. activity change, % at 57.5 µM. 360,000 tested, 4.7% active; in the data active = activity change below about -50%; inconclusive = mostly about -30% to -49%; note: % is set by controls: 0 for no effect and ±100 for the full control effect
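Secreted IL-1B measured by AlphaLISA bead assay after 16 h compound exposure of THP-1 cells; compounds (final up to 57.5 uM) added 1 h before LPS (250 ng/mL) and ATP (1.25 mM) stimulation; lower signal means less secretion.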
ASM inhibitor: blocks human secretory acid sphingomyelinase; P17405; placental ASM, HMU-PC fluorogenic substrate, 60 min; Potency, µM (series often up to 57.5 µM), for the others: at the highest dose activity change, negative = inhibition, usual class: inhibitors; 340,000 tested, 0.006% active; AID 504937; note: potency is the fitted concentration of half-maximal effect
Target sequence (P17405 47-631 limits assumed): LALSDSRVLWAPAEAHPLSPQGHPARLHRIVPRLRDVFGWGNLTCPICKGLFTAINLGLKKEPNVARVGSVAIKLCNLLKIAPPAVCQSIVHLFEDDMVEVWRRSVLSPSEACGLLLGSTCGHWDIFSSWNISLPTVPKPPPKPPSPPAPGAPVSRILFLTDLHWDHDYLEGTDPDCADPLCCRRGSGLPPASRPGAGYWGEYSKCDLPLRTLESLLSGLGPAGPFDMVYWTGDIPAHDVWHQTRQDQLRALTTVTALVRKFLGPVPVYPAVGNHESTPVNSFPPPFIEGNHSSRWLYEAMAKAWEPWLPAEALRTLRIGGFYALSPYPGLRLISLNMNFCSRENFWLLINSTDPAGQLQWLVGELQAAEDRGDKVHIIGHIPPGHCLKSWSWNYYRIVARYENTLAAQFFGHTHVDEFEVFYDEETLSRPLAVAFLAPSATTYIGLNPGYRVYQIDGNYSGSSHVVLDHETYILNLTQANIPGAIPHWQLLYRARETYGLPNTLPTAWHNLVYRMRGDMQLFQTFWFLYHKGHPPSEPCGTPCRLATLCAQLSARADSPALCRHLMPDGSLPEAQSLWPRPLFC
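qHTS format. ASM enzyme prepared from human placenta hydrolyses the fluorogenic substrate HMU-PC0 (9 uM final) over 60 min at 37 °C after a 10 min compound preincubation.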
* marks the source's active call; other numbers are inactive results; i = inactive; ? = inconclusive; nt = not tested or not shown; [ ] = dose if it differs, or a comment. In the library only some 19% were active in any assay of this set; here they are far more common. Unless noted, calls come from the whole dose curve; as a rule, active = well fitted curve in the direction sought with a large enough effect; inconclusive = small, poorly fitted or top-dose-only effect, or another doubt; inactive = no such curve, though single readings can be large; an effect the other way counts as inactive or inconclusive.

SMILES	TGFb SMAD3 inh	TDP1 cell noCPT	TDP1 cell CPT	HepG2 viability	IL-1B inflam inh	ASM inhibitor
CCCN1C(=O)c2[nH]nc(-c3ccccc3O)c2C1c1cccc(OCc2ccccc2)c1 (stereo not drawn)	11.2µM*	9.2µM*	20.6µM*	15.8µM*	nt	nt
CCCNC(=O)C1(C)CCN1C(=O)c1ccc(C(C)(C)C)cc1 (stereo not drawn)	-10.6%	14.6µM*	?	-13.8%	23.3	nt
COc1ncc(-c2ccc3c(c2)S(=O)(=O)c2cccc(C(=O)O)c2C3=O)cn1	1.6%	9.7%	6.2%	-3.7%	29.5	1.2%
O=C(CSc1cn(CC(=O)N2CCCC2)c2ccccc12)Nc1ccc(Cl)cc1	?	?	?	-32.3%	nt	nt
Cc1ccc(C(C)C)c(OCC(=O)N2CCC(c3nc4ccccc4o3)CC2)c1	?	14.6µM*	?	-111.2%	nt	nt
COc1ccc(CNC(=O)C2Cc3c(-c4cccc(F)c4)ccnc3O2)cc1OC (stereo not drawn)	-3.9%	?	8.2µM*	-76.3%	-11.1	nt
CN(CC(=O)Nc1ccccc1Cl)C(=O)c1ccc(-c2cccc(C(F)(F)F)c2)o1	?	?	?	-41.2%	-2.6	-7.5%
Cn1c(CNC(=O)c2ccc(F)cc2)nc2ccccc21	-0.5%	-27.9%	?	-4.6%	27.0	3.7%
Cc1nonc1NC(=O)CSc1nc(C2CCCCC2)nc2ccccc12	0.0%	23.1µM*	29.1µM*	-22.5%	-73.6*	-11.3%
Cn1c(SCC(=O)Nc2cccc(C(=O)O)c2)nnc1-c1cc2cc(Br)ccc2o1	1.8%	0.4%	7.4%	3.3%	13.0	-4.2%
Cc1cc(Br)cn2c(Cc3cccc(F)c3)c(-c3ccc(F)cc3)nc12	nt	?	?	nt	17.9	nt
CCc1nc2c(OCc3ccc(Cl)cc3Cl)cccn2c1N(C)C(=O)c1ccccc1F	?	?	?	-60.6%	-26.7	nt
Cc1ccc(Cn2ccc(=O)c(OCc3c(Cl)cccc3Cl)c2C)cc1	?	14.6µM*	18.4µM*	-63.6%	-58.6*	-11.1%
CN1CCN(CCCNC(=O)c2ccc3c(Cl)c4c(nc3c2)CCCC4)CC1	11.2µM*	20.6µM*	?	-43.7%	-55.9*	-6.4%
COCCn1c(C)cc(C(=O)CSc2cc(C)c3ccccc3n2)c1C	-1.8%	?	?	-28.6%	-69.1*	-1.2%
O=C(NNc1cccc(Cl)n1)Nc1ccccc1	0.0%	-15.5%	0.7%	-9.4%	-9.6	1.6%
COc1cccc(C(=O)NCC2Cc3cccc(-c4cccnc4)c3O2)c1 (stereo not drawn)	nt	?	-12.4%[9.04 µM]	nt	nt	nt
Cc1ccc(Cl)cc1NC(=O)Nc1nnc(N(C)Cc2ccccc2)s1	20.1%	23.1µM*	20.6µM*	-24.2%	nt	nt
CCc1nc2ccc(C(=O)NCCOc3ccc(OC)cc3)cn2c1N(C)C(=O)C1CCCCC1	0.4%	20.6µM*	?	-2.8%	-8.2	nt
C/C=C/c1ccc(OCC(O)CNCC(c2ccc(OC)cc2)N(C)C)c(OC)c1 (stereo not drawn)	0.0%	?	?	-12.8%	-56.7*	-1.5%
CCOc1ccccc1-c1noc(CSc2nnc(-c3ccccc3)n2-c2cccc(C)c2)n1	11.2%	20.6µM*	?	1.6%	nt	nt
CCCCCCNc1nc(NCc2ccco2)nc(OCC)n1	?	18.4µM*	20.6µM*	2.6%	-2.4	-3.9%
COc1cccc(CNCCO)c1OCc1ccc(Cl)cc1	1.1%	-29.8%	?	-11.5%	-4.4	4.2%
O=C(c1cccs1)n1nc(-c2ccccc2)nc1NCc1ccco1	-8.6%	?	20.6µM*	-11.3%	-15.6	-6.2%
COC(=O)c1ccc(OCC2c3cc(OC)c(OC)cc3CCN2C(=O)c2cccc(C)c2)cc1 (stereo not drawn)	?	16.4µM*	20.6µM*	-15.1%	nt	nt
SMILES	TGFb SMAD3 inh	TDP1 cell noCPT	TDP1 cell CPT	HepG2 viability	IL-1B inflam inh	ASM inhibitor
Cc1ccc(NC(=O)COC(=O)c2cccnc2Cl)cc1S(=O)(=O)N1CCOCC1	-5.9%	10.1%	-13.6%	-0.7%	6.6	2.0%
O=C(NCc1ccc(F)cc1)C(c1ccc(Cl)cc1)N(C(=O)c1csnn1)C1CC1 (stereo not drawn)	0.9%	?	?	-25.9%	-6.3	-2.5%
COc1ccc(C(CNC(=O)c2ccc(S(=O)(=O)Nc3cccc(C)c3C)cc2)N2CCOCC2)cc1 (stereo not drawn)	-27.0%	?	?	-17.2%	-13.8	3.7%
COc1ccc(CN2CCCC(c3nc(-c4ccncc4)ncc3-c3ccccc3C)C2)c(OC)c1 (stereo not drawn)	nt	?	2.59µM*	nt	nt	nt
Cn1c(=O)c2c(nc(CN3CCCCC3)n2Cc2c(F)cccc2Cl)n(C)c1=O	24.4%	23.1µM*	?	-4.0%	12.4	3.9%
C=CCn1c(COc2cccc(C)c2C)nnc1SCC(=O)N1CCN(c2ccccc2)CC1	4.47µM*	?	?	-68.8%	-54.9*	-6.4%
CN(C)S(=O)(=O)c1ccc2c(c1)nnn2CCNC(=O)Nc1ccc(Br)cc1	-6.9%	-11.6%	0.0%	-20.7%	nt	nt
S=c1[nH]ncn1/N=C/c1ccccc1	5.1%	23.1µM*	?	-1.0%	19.1	-0.1%
COc1ccc(NC(=O)C2c3ccccc3OCC(=O)N2Cc2ccc3c(c2)OCO3)cc1 (stereo not drawn)	nt	?	-14.8%	nt	1.5	nt
O=C(Cc1csc(Nc2nc(=S)[nH]c3ccccc23)n1)NCCCN1CCN(c2ccccc2F)CC1	?	14.6µM*	8.2µM*	-58.4%	-98.8*	4.0%
CCOc1ccccc1C(=O)N1CCc2cc(OC)c(OC)cc2C1COc1ccc(OC)cc1 (stereo not drawn)	11.2%	20.6µM*	?	-3.7%	nt	nt

Screens from PubChem BioAssay.
